Exocytosis inh = LAMP-1 surface exposure blockers, TALL-104 cells – cell-based, flow cytometry, MLPCN library, primary screen | TALL-104 LAMP-1 surface exposure; cells stimulated with thapsigargin and PMA | inhibition, % at 10 µM | 0.66% of 360,000 active | AID 651702, 2012;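 active means inhibition above about 55%, limit read from the data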
TLR9-MyD88 block = inhibitors of TLR9-MyD88 association in cells, primary screen, cell-based, CHO, BLA complementation, fluorescence; CCF4 FRET ratio; Toll-like receptor 9 (Homo sapiens) + Myeloid differentiation primary response protein …; inhibition, % at 4.98 µM; AID 504734, 2011; 0.21% of 340,000 active;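 active means inhibition above the mean over all tested compounds plus 3 SD, cut at about 21% in these data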;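 further: 0% = DMSO only wells and 100% = clavulanate BLA inhibitor control wells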
NOD2 RIPK2 PPI = NOD2-RIPK2 binding disruptors in cells, primary screen, fluorescence, CHO cells, BLA complementation; Receptor-interacting serine/threonine-protein kinase 2 (Homo sapiens), O43353; CCF4 ratio; inhibition, % at 4.98 µM; 0.38% of 360,000 active; in the data active means inhibition above about 21%;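 further: 0% = vehicle only and 100% = reference blocker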
ABHD5-PLIN5 inh = ABHD5-PLIN5 interaction inhibitors, primary screen, cell lysate, split luciferase complementation, luminescence; inhibition, % at 4 µM; Split G. princeps luciferase complementation, 4 h; AID 602281, 2012; Perilipin-5 (Homo sapiens) + 1-acylglycerol-3-phosphate O-acyltransferase ABHD5 (Homo …; 0.78% of 360,000 active;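 active means inhibition above the mean inhibition across every tested compound plus 3 SD, cut at about 22% in these data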;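 further: 0% = DMSO only wells and the 100% control is not disclosed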
PRMT1 FP inh = PRMT1 methyltransferase inhibitors, primary screen, biochemical, fluorescence polarization. Protein arginine N-methyltransferase 1 (Homo sapiens), Q99873. AID 652257, 2013. 1.3% of 370,000 active. recombinant PRMT1, activity-based probe fluorescence polarization. inhibition, % at 2.79 µM;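 active means inhibition above about 21% made by adding two undisclosed values, limit read from the data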
TLR4 MyD88 comp = inhibitors of TLR4-MyD88 association in cells, primary screen, cell-based, HeLa CL3-4, BLA complementation, FRET ratio; Toll-like receptor 4 (Homo sapiens) + Myeloid differentiation primary response protein …; inhibition, % at 8.4 µM; HeLa CL3-4 TLR4/MyD88 BLA complementation; 0.18% of 200,000 active; AID 861, 2007; in the data active means inhibition above about 25%;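 further: 0% = vehicle and 100% = reference inhibitor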
TLR9-MyD88 conf = TLR9-MyD88 association inhibitors, retest, confirmation, cell-based, CHO, BLA complementation, fluorescence, triplicate; 51% of 680 active; CCF4 FRET ratio; shares compounds with TLR9-MyD88 block; inhibition, % at 4.98 µM;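 active means mean inhibition across three repeats above about 21% taken from the earlier screen, limit read from the data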;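 further: blue over green emission ratio reports constitutive TLR9 MyD88 association via BLA complementation; 0% = DMSO vehicle wells and 100% = clavulanate BLA inhibitor wells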
Target sequence (Q9NR96 whole entry, looked up): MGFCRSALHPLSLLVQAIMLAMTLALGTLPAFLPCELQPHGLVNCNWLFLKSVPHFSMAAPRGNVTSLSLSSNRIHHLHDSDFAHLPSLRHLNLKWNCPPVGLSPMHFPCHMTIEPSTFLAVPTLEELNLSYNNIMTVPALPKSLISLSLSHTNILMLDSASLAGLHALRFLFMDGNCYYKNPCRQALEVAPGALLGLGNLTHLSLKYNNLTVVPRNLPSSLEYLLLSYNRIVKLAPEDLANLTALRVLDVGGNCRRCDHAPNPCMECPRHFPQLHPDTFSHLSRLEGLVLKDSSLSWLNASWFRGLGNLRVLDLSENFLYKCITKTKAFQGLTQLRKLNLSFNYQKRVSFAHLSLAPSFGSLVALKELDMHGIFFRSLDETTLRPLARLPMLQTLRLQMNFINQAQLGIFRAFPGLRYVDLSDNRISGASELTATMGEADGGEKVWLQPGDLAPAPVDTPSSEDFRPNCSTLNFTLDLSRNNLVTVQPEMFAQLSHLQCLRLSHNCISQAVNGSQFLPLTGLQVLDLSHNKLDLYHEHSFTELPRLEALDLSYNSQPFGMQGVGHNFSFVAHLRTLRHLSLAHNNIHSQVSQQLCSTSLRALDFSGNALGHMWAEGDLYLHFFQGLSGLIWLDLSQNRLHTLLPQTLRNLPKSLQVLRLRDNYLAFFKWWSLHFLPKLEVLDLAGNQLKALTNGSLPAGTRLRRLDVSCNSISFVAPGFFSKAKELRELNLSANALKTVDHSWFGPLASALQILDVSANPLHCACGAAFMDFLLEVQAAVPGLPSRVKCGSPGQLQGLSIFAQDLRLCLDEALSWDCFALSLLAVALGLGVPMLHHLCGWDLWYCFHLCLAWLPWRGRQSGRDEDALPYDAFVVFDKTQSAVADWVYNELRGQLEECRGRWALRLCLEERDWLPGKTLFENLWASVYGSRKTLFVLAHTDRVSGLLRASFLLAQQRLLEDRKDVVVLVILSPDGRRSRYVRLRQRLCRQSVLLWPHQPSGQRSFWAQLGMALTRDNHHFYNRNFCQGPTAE
BLA counter = beta-lactamase reporter inhibitors in CHO cells, artefact control for TLR9-MyD88 binding inhibitor project, cell-based, fluorescence | shares compounds with TLR9-MyD88 block | CHO-BLA cells, CCF4 FRET ratio, BLA reporter | inhibition, % at 4.98 µM | 7% of 680 active | AID 540251, 2011;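 active means mean inhibition above a 50% cutoff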;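 further: counterscreen of TLR9-MyD88 hits on CMV-driven BLA in CHO-K1 cells; 0% = DMSO alone and 100% = clavulanate blocking BLA; higher means less blue over green ratio so more BLA blockade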
TLR9 CHO tox = CHO cell viability loss – luminescence, single concentration, cytotoxicity control for TLR9-MyD88 binding inhibitor project | TLR9-MyD88 CHO cells cytotoxicity | shares compounds with TLR9-MyD88 block | 39% of 680 active | inhibition, % at 4.98 µM | AID 588336, 2011; in the data active means inhibition above about 11%
The depositor's hits bear a star. A selection: hits, their analogues and other compounds. The true share with any hit is near 2.6%.

`CCOC(=O)N(C)C[C@@H]1OCc2cn(nn2)CCCC(=O)N([C@H](C)CO)C[C@H]1C` gave PRMT1 FP inh -1.
Screening COc1ccc(O)c(/C=N/NC(=S)Nc2cccnc2)c1 returned Exocytosis inh -5, TLR9-MyD88 block 29*, NOD2 RIPK2 PPI 5, ABHD5-PLIN5 inh 1, PRMT1 FP inh -5, TLR4 MyD88 comp -3, TLR9-MyD88 conf 15, BLA counter 8 and TLR9 CHO tox 17*.
For O=C(CSc1nc(O)cc(=O)n1-c1ccccc1)NCc1ccccc1 the results were Exocytosis inh 0, TLR9-MyD88 block 21*, NOD2 RIPK2 PPI 11, ABHD5-PLIN5 inh 2, PRMT1 FP inh -2, TLR4 MyD88 comp -10, TLR9-MyD88 conf 2, BLA counter 3 and TLR9 CHO tox -1.
O=C1c2ccccc2NC(c2ccc(-c3ccc(C(F)(F)F)cc3)o2)N1O (configuration not stated) was read as Exocytosis inh 6, TLR9-MyD88 block 24*, NOD2 RIPK2 PPI 4, ABHD5-PLIN5 inh 6, PRMT1 FP inh 7, TLR9-MyD88 conf 4, BLA counter 5 and TLR9 CHO tox 41*.
CC(=O)O[C@@H]1C=C[C@@H](C#Cc2ccc(C(C)(C)C)cc2)O[C@@H]1COC(=O)NCc1ccccc1 was read as PRMT1 FP inh 2.
`O=c1[nH]ncc(NCCc2ccccc2)c1Cl` gave Exocytosis inh -1, TLR9-MyD88 block 24*, NOD2 RIPK2 PPI -5, ABHD5-PLIN5 inh 2, PRMT1 FP inh -2, TLR4 MyD88 comp -6, TLR9-MyD88 conf -8, BLA counter -5 and TLR9 CHO tox -1.
COC(=O)[C@H](Cc1ccccc1)NP(=O)(OC)[C@@H](C)NC(=O)OCc1ccccc1 (some centres not stated) was read as PRMT1 FP inh -6.
`Cc1nnc(N2CCCC(C(=O)NCc3cccc(F)c3)C2)c2nn(-c3ccccc3)c(C)c12` (configuration not stated) gave Exocytosis inh 51, TLR9-MyD88 block 0, NOD2 RIPK2 PPI 5, ABHD5-PLIN5 inh 10 and PRMT1 FP inh -6.
NC(=O)C1CCN(c2ccc3c(c2)S(=O)(=O)c2ccccc2C3=O)CC1 was read as Exocytosis inh -8, TLR9-MyD88 block 23*, NOD2 RIPK2 PPI 1, ABHD5-PLIN5 inh -5, PRMT1 FP inh 1, TLR9-MyD88 conf 6, BLA counter 5 and TLR9 CHO tox 0.
COc1ccc(N=Cc2sc(O)c3ccccc23)cc1 was read as Exocytosis inh 4, TLR9-MyD88 block 22*, NOD2 RIPK2 PPI 2, ABHD5-PLIN5 inh -22, PRMT1 FP inh -6, TLR4 MyD88 comp 21, TLR9-MyD88 conf 21*, BLA counter 18 and TLR9 CHO tox -1.
For COc1ccc(CN(C)CC2CCCN(CCc3ccc(Cl)cc3)C2)cc1OC (configuration not stated) the results were Exocytosis inh 14, TLR9-MyD88 block -2, NOD2 RIPK2 PPI -4, ABHD5-PLIN5 inh -4 and PRMT1 FP inh 7.
Screening COc1ccc(NC(=O)CC2SC(N3CCCC3)=NC2=O)cc1Cl (configuration not stated) returned Exocytosis inh 2, TLR9-MyD88 block -7, NOD2 RIPK2 PPI -11, ABHD5-PLIN5 inh -1 and PRMT1 FP inh 0.
Screening NS(=O)(=O)c1ccc(Sc2nc3ccccc3s2)c([N+](=O)[O-])c1 returned Exocytosis inh -2, TLR9-MyD88 block 5, NOD2 RIPK2 PPI 0, ABHD5-PLIN5 inh 3 and PRMT1 FP inh -2.
Cc1nn(C)c(C)c1S(=O)(=O)N(CC(=O)NCCCN1CC(C)CC(C)C1)c1ccc(C(C)C)cc1 (configuration not stated) was read as Exocytosis inh -2, TLR9-MyD88 block -4, NOD2 RIPK2 PPI 0, ABHD5-PLIN5 inh -1 and PRMT1 FP inh 2.
For CC1CCN(c2ccc3c(c2)S(=O)(=O)c2ccccc2C3=O)CC1 the results were Exocytosis inh -6, TLR9-MyD88 block 32*, NOD2 RIPK2 PPI 19, ABHD5-PLIN5 inh -14, PRMT1 FP inh -2, TLR9-MyD88 conf 22*, BLA counter 24 and TLR9 CHO tox 5.
`O=C(c1ccccc1)C1Oc2ccccc2C2CC(c3cccs3)=NN12` (configuration not stated) gave Exocytosis inh 0, TLR9-MyD88 block 7, NOD2 RIPK2 PPI 0, ABHD5-PLIN5 inh -1, PRMT1 FP inh 2 and TLR4 MyD88 comp -25.
CC(=O)OCC1=C(C(=O)O)N2C(=O)C(NC(=O)C(C)Cn3cc(Cl)cn3)C2SC1 (configuration not stated) was read as Exocytosis inh -3, TLR9-MyD88 block -7, NOD2 RIPK2 PPI -3, ABHD5-PLIN5 inh 18, PRMT1 FP inh 19 and TLR4 MyD88 comp -14.
For CCNC(=O)N1CCN(c2ccc(N3CCN(C(=O)NCC)[C@@H](C)C3)c(C)c2)[C@@H](C)C1 the results were PRMT1 FP inh -1.
CCn1c(/C=C/c2cc[n+](C)cc2)nc2ccccc21 was read as Exocytosis inh -8, TLR9-MyD88 block 24*, NOD2 RIPK2 PPI 17, ABHD5-PLIN5 inh 8, PRMT1 FP inh 6, TLR9-MyD88 conf 12, BLA counter 15 and TLR9 CHO tox -1.
For Cc1ccc(Cl)c(NC(=O)COC(=O)c2ccccc2C(=O)c2ccc(Cl)c([N+](=O)[O-])c2)c1Cl the results were Exocytosis inh 10, TLR9-MyD88 block 27*, NOD2 RIPK2 PPI -2, ABHD5-PLIN5 inh 6, PRMT1 FP inh 1, TLR4 MyD88 comp 13, TLR9-MyD88 conf 29*, BLA counter 18 and TLR9 CHO tox 15*.
For COc1ccc(CNC(=O)c2sc3nc(C)c(Cl)c(C)c3c2N)cc1 the results were PRMT1 FP inh 9.
